Results published in the supplement of paper PMC6555819.

Columns and labels:
Experiment in all cases: PBM binding z-score (relative to random genomic background probes); higher = stronger binding; sequences stand for … in GC…GCGATTGACAGCGTAGAATGAAGG
[1] = tested on: PPARg:RXRa DBDmut IVT, anti-RXR (DBD mutation: RXRa K156A/R161A, NR concentration 270 nM, RXRa partner concentration 90 nM)
Outline: (§1)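 Probes were double-stranded and carried 34-nt variable regions with direct-repeat seeds, single-nucleotide variants, half-site ablations and random human genomic background sequences, printed on custom Agilent 4×180K protein-binding microarrays. Arrays were incubated 1 h with ligand-free nuclear receptor dimers in PBS pH 7.4, 2% milk, 0.02% Triton X-100, 1 mM DTT, 0.2 mg/mL BSA and 0.4 mg/ml salmon testes DNA. Antibodies against each partner (one per run) detected binding, and scanned fluorescence was regression-normalized. Binding z-scores use the random background probes as reference.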

[2] = tested on: PPARg:RXRa IVT, anti-PPARg (NR concentration 270 nM, RXRa partner concentration 90 nM)
Outline: as §1

[3] = tested on: PPARg DBDmut:RXRa IVT, anti-PPARg (DBD mutation: PPARg1 K132A/R137A, NR concentration 270 nM, RXRa partner concentration 90 nM)
Outline: as §1

[4] = tested on: PPARg DBDmut IVT, anti-PPARg (DBD mutation: PPARg1 K132A/R137A, NR concentration 270 nM)
Outline: as §1

[5] = tested on: PPARg homodimer (NR concentration 180 nM)
Outline: as §1

[6] = tested on: PXR:RXRa (NR concentration 270 nM, RXRa partner concentration 90 nM)
Outline: as §1

[7] = tested on: PXR homodimer (NR concentration 270 nM)
Outline: as §1

[8] = tested on: RARa:RXR (NR concentration 270 nM, RXRa partner concentration 90 nM)
Outline: as §1

[9] = tested on: RARa homodimer (NR concentration 270 nM)
Outline: as §1

[10] = tested on: RARb:RXRa (NR concentration 270 nM, RXRa partner concentration 90 nM)
Outline: as §1

[11] = tested on: RARb homodimer (NR concentration 270 nM)
Outline: as §1

[12] = tested on: RARg:RXRa (NR concentration 270 nM, RXRa partner concentration 90 nM)
Outline: as §1

[13] = tested on: RARg homodimer (NR concentration 270 nM)
Outline: as §1

[14] = tested on: RXRa DBDmut IVT, anti-RXR (DBD mutation: RXRa K156A/R161A, NR concentration 90 nM)
Outline: as §1

[15] = tested on: RXRa homodimer (NR concentration 180 nM)
Outline: as §1

[16] = tested on: THRa:RXRa (NR concentration 90 nM, RXRa partner concentration 90 nM)
Outline: as §1

[17] = tested on: THRa homodimer (NR concentration 90 nM)
Outline: as §1

[18] = tested on: VDR homodimer (NR concentration 270 nM)
Outline: as §1

| Sequence | PBM binding z-score [1] | PBM binding z-score [2] | PBM binding z-score [3] | PBM binding z-score [4] | PBM binding z-score [5] | PBM binding z-score [6] | PBM binding z-score [7] | PBM binding z-score [8] | PBM binding z-score [9] | PBM binding z-score [10] | PBM binding z-score [11] | PBM binding z-score [12] | PBM binding z-score [13] | PBM binding z-score [14] | PBM binding z-score [15] | PBM binding z-score [16] | PBM binding z-score [17] | PBM binding z-score [18] |
| --- | --- | --- | --- | --- | --- | --- | --- | --- | --- | --- | --- | --- | --- | --- | --- | --- | --- | --- |
| ACAGACAGGTGAGTGACGGTAACTCAGCTGGACG | 0.522 | 0.563 | 0.246 | 0.557 | -0.526 | -0.527 | -0.705 | -0.525 | -0.487 | 0.377 | -0.222 | 0.269 | 0.362 | -0.203 | 0.416 | -0.128 | -0.727 | -0.577 |
| GGAACGAGGGCAAAGTTTATAGCATCTGTCGACG | 4.26 | 4.43 | 0.246 | 0.345 | 0.817 | 1.91 | 0.961 | 1.74 | 0.0168 | 2.6 | 1.8 | 2.31 | 2.04 | 2.61 | 2.22 | 1.63 | -0.279 | 2.22 |
| CGTCCAAGGTCAAAGGGCAGTGAAGAGATGACGG | 2.96 | 4.49 | 0.0203 | 0.196 | 2.9 | 4.98 | 1.24 | 6.27 | 1.01 | 5.36 | 4.39 | 6.57 | 6.29 | 3.46 | 7.24 | 4.14 | 1.86 | 2.28 |
| TCTAATAGTTGATTAGGGCAACCGAAACAGCGGA | 1.74 | 1.56 | 0.711 | 0.3 | 0.347 | 0.323 | -0.117 | 0.766 | -0.402 | 0.915 | 0.599 | 0.338 | 0.66 | 0.755 | 0.708 | 0.551 | -0.0484 | -0.0344 |
| ATATGTAGGTTAGGTGGGGTCATTCAGACTAGGC | 6.72 | 5.87 | 2.01 | 3.16 | 2.99 | 6.47 | 4.9 | 6.09 | 1.79 | 2.98 | 3.74 | 4.1 | 3.02 | 2.19 | 5.54 | 5.05 | 3.72 | 6.4 |
| GCTACAGGGTCAAGGCCAGAGTACGCGTATTGAT | 2.54 | 3.15 | -0.313 | 0.11 | 2.84 | 4 | 0.0658 | 4.7 | 0.58 | 4.59 | 3.58 | 5.38 | 5.17 | 3 | 5.92 | 3.42 | 1.38 | 2.4 |
| TAGCCTAGGTCATGGGCCAGTATTCCACGCGAAC | 1.55 | 3.11 | 0.483 | -0.959 | 1.79 | 1.75 | -0.956 | 2.95 | -0.638 | 3.78 | 2.79 | 4.27 | 4.6 | 0.71 | 3.8 | 2.99 | 1.33 | 0.208 |
| CCTACTGGGCCACGAAAGGTCATTGAGTCAGTGA | 5.96 | 6.12 | 0.241 | -0.3 | 3.76 | 5.49 | 1.93 | 5.72 | 1.51 | 4.04 | 4.62 | 4.82 | 4.58 | 0.536 | 5.23 | 3.79 | 0.857 | 1.69 |
| TATACAGGGTCAAAGGCCTGAGTACGAATGTCGA | 2.08 | 4.32 | 3.81 | 3.06 | 4.01 | 3.86 | 0.321 | 5.15 | 1.29 | 4.2 | 3.17 | 5.49 | 4.87 | 2.89 | 6.3 | 3.28 | 0.678 | 3.41 |
| GGAACGAGGGCTAAGTTGATAGCATCTGTCGACG | 0.209 | 0.114 | 0.146 | -0.476 | -0.2 | -0.47 | -0.382 | -0.0692 | -0.234 | 0.086 | -0.586 | -0.0723 | 0.11 | 0.186 | -0.114 | -0.638 | -0.828 | -0.365 |
| AATGCAGGGTCATCGTAGGCCAGAGTACGCACAG | 2.83 | 4.24 | 1.78 | 1.66 | 2.03 | 4.81 | 0.279 | 4.75 | 0.252 | 4.37 | 3.56 | 5.5 | 4.83 | 3.37 | 6.16 | 4.6 | 0.92 | 3.45 |
| TCGAGTCGGTTACCAATGGGGCATTCAGCTTTCT | 0.844 | -0.0532 | -0.399 | -0.375 | -0.537 | -0.204 | -0.793 | -0.238 | -0.811 | 0.0866 | 0.134 | -0.35 | -0.367 | 0.329 | -0.284 | -0.43 | -0.423 | -0.105 |
| TCTTGTAGAACAAGCAGGTTAAGAAAGCCTGAGT | 1.62 | 0.593 | 0.632 | -0.0834 | -0.0982 | 0.365 | 0.0921 | 0.607 | -0.498 | 0.0626 | 0.0404 | -0.0958 | -0.255 | 0.567 | 0.349 | 0.0268 | -0.349 | -0.0601 |
| AGTATGAGGTTAAGATCAGGGAAACAGAATACAT | 0.462 | 1.01 | 0.752 | 1.37 | 1.32 | 1.15 | 0.499 | 1.84 | 0.731 | 1.98 | 1.09 | 2.13 | 1.66 | 0.674 | 2.42 | 2.63 | 0.96 | 0.755 |
| CGAACGAGGGCATGAGTAGATAGCAAATGCCGAT | 2.5 | 2.07 | -0.283 | 0.0377 | 0.101 | 0.0706 | -0.112 | 0.0192 | -0.164 | 1.85 | 0.586 | 1.22 | 1.57 | 2.03 | 0.713 | 0.742 | -0.437 | 0.55 |
